We go through 25 compounds from PubChem BioAssay AID2315 (National Center for Advancing Translational Sciences (NCATS), 2010).

Among all 290,000 compounds or so, about 27,000 (9.3%) were called active. For the sample, actives were picked, then their nearest neighbours and some compounds at random. Unmarked numbers belong to inactive results. Cut-off read from the data, not from the text of the source: active = inhibition mostly above about 28% (no sharp cut-off); inactive = mostly below about 43%.

This assay in a line: A qHTS for Small Molecule Inhibitors of Shiga Toxin. Note: 0% is about no effect. The following applies: Vero cells, Shiga toxin protein synthesis inhibition reporter; at 38.7 µM, stronger effect = higher value.
For `Cc1ccc(S(=O)(=O)N(C)CC(=O)NCCc2c[nH]c3ccccc23)cc1`, the inhibition was -2.21%. As for `CCc1ccc(N(C(=O)c2csnn2)C(C(=O)NC2CCCCC2)c2ccncc2)cc1` (stereo not given), the inhibition is 32.9%. For the compound `CN(C)c1nc(=Nc2cccc(Cl)c2)ss1`, the inhibition was 77% (active). `COc1ccccc1-c1cnn2c(N3CCOCC3)cc(C)nc12`: the inhibition was 87.6% (active). Consider `COc1cc(C(=O)NCc2nnc(SCC(=O)c3ccc(Cl)cc3)o2)cc(OC)c1OC`, for which the inhibition is -10.7%.

`COc1ccc(N(CC(=O)NCC2CCCO2)C(=O)CCC(=O)Nc2nccs2)c(OC)c1` (stereo not given): the inhibition is 16.4%.

For `CC(=O)c1cc2c(cc1NC(=O)Cn1nc(-c3ccc(F)cc3)ccc1=O)OCO2`, the inhibition was 20.6%. Consider `CCCOc1cccc(C(=O)Nc2ccccc2C(=O)N2CCN(C)CC2)c1`, for which the inhibition is 1.15%. Take `COc1ccnc2c1c(=O)n(Cc1cccc(F)c1)c(=O)n2C`: the inhibition is -2.76%.

For the compound `Cc1ccc(CN2CCC(n3nccc3NC(=O)CCCc3ccccc3)CC2)o1`, the inhibition was 21.2%. Under `COc1ccc(-n2nc(C(=O)NCC(=O)N3CCC(C(N)=O)CC3)c3ccccc3c2=O)cc1OC` stands -12.3%. On to `Cc1c(C(=O)NC2CCCCC2)oc2ccccc12`, for which the inhibition is 60.6%.

Consider `CC(Sc1nnc(CNC(=O)c2ccccc2F)n1C)C(=O)Nc1nccs1` (stereo not given), for which the inhibition was -6.1%. For `COc1ccc(CNC(=O)C2CCN(S(=O)(=O)c3ccc(SC)cc3)CC2)cc1`, the inhibition was -9.94%. On to `CCCCc1nc2cc(C(=O)NCCc3cnn(C)c3)ccc2o1`, for which the inhibition is 36.3% (active). In the case of `Cc1cccc(OCC(=O)Nc2ccccc2F)c1`, the inhibition is 74.7% (active). Regarding `CCOC(=O)CSc1nnc(NC(=O)c2cccc(S(=O)(=O)N3CCCC3)c2)s1`, the inhibition is -15%. On to `CC(Cc1cccs1)NC(=O)NC1CCCCC1` (stereo not given), for which the inhibition was 35.2%. `O=C(NCc1cccnc1)Nc1ccccc1F`: the inhibition is 19.6%. As for `COc1cc(C(=O)N/C(=C\c2cn(C)c3ccccc23)C(=O)N2CCOCC2)cc(OC)c1OC`, the inhibition is -2.55%. On to `Cc1cccc(N2Cc3ccccc3C2=NC(=O)c2ccc(Cl)nc2)c1`, for which the inhibition is 0% (active). `CN(C)Cc1c(O)ccc2c(=O)c(-c3ccccc3Cl)coc12`: the inhibition is 2.96%.

Take `CCOC(=O)C1CCN(C(=O)COc2cc(C)c(Br)c(C)c2)CC1`: the inhibition is 2.84%. Take `O=C(CCn1nnnc1CN1CCOCC1)N1CCC(c2ccccc2Cl)C1` (stereo not given): the inhibition was 11%. As to `O=C(Cc1cccs1)Nc1ccc([N+](=O)[O-])cc1`, the inhibition is -6.19%.
